From PubChem BioAssay AID933 (National Center for Advancing Translational Sciences (NCATS), 2007) come the findings set out here.

The structures appear in SMILES notation. Results filed as inconclusive are left out. Values without a mark were called inactive. Activity calls are given as the source filed them. Calls come from the whole dose curve; as a rule, active = well fitted activation curve with a large enough effect in the signal ratio, with a control signal flat; inconclusive = small, poorly fitted or top-dose-only effect, or a change in a side signal; inactive = flat fitted curve, though single readings scatter; the % refers to the signal ratio.

Thyrotropin receptor (Homo sapiens), sequence (P16473 whole entry, looked up): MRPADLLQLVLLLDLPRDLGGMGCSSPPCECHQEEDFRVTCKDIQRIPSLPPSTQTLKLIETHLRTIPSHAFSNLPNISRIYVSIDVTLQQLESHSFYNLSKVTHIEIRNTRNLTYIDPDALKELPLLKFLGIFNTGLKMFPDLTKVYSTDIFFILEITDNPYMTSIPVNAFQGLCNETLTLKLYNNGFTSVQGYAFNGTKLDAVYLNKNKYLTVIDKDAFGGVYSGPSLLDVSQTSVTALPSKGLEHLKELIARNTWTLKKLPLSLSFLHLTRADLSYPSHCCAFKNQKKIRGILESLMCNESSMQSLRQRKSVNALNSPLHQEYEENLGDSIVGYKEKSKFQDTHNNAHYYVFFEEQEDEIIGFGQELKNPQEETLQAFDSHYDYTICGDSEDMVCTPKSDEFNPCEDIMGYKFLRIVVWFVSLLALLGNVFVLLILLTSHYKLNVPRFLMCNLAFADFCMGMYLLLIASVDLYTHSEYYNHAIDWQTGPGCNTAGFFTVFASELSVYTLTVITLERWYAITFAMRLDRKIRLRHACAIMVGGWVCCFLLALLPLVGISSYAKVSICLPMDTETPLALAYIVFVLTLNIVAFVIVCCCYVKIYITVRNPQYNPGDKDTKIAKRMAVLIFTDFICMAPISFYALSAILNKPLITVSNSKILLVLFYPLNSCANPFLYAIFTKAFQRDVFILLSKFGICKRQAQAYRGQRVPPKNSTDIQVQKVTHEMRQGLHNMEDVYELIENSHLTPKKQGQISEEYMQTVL

This test addresses Thyrotropin receptor (Homo sapiens) (UniProt P16473). In words: Secondary Concentration-Response Assay for Agonists of the Thyroid Stimulating Hormone Receptor: HTRF Activity Detection.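 Note: HEK 293 cells stably expressing human TSHR with RO 20-1724 phosphodiesterase inhibitor; % of control where 0% means no effect.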 The note with it: HEK293-TSHR cells, cAMP HTRF ratio, 30 min; series mostly up to 91.7 µM. An excerpt: NIH Chemical Genomics Center [NCGC]
NIH Molecular Libraries Screening Centers Network [MLSCN]
PI Name: Dr. Marvin Gershengorn, NIH
Confirmation of Thyroid Stimulating Hormone Receptor Agonists
TSH is an alpha/beta heterodimeric glycoprotein hormone secreted from the anterior pituitary gland which belongs to the glycoprotein hormone family. The actions of TSH are mediated by a seven-transmembrane receptor, which upon TSH binding couples preferentially to the G-alpha (s) protein (Gs), resulting in activation of adenylate cyclase and increase in cyclic adenosine 3', 5' monophosphate (cAMP). The TSH receptor (THSR) is mainly expressed in thyroid follicular cells and regulates their growth and function. Recombinant TSH is used to activate TSHR in patients with thyroid cancer receiving thyroid hormone suppression therapy and to screen for residual tumor after surgery, but it is expensive and must be administered intramuscularly. An orally active small molecule TSHR agonist would serve as an invaluable research tool for studying TSHR pharmacology and physiology, and would have multiple advantages in therapeutic settings. However, no selective small molecule agonist of the TSH receptor exists, and no small molecule screen for TSHR agonists has ever been reported.
A confirmatory assay of putative TSHR agonists was conducted on a different TSHR transfected HEK 293 cell line, using an orthogonal detection technology to measure cAMP stimulation: antibody-based Homogeneous Time Resolved Fluorescence (HTRF).
NCGC Assay Protocol Summary:
Homogeneous Time Resolved Fluorescence (HTRF) cAMP Assay. HEK 293 cells stably transfected with a vector containing the TSHR and maintained under hygromycin selection were obtained from the laboratory of Dr. Marvin Gershengorn. […] Plates were measured using the Envision plate reader (PerkinElmer, Boston, MA) with excitation at 330 nm and emissions of 615 nm and 660 nm.
Keywords: Thyroid-stimulating hormone TSH, TSHR, TSHR agonist, quantitative high throughput screening, qHTS, HTS, probe identification, CNG, cAMP, cyclic nucleotide gated ion channel PubChem
A general note: In TR-FRET formats the signal depends on donor and acceptor labels being close together.
Turning to `CCOC(=O)C1=C(N)Oc2c(c(=O)oc3ccccc23)C12C(=O)N(C)c1ccccc12` (stereo not drawn), the outcome was inactive.
For the compound `C=CCN1C(=O)C2(C(C(=O)OC)=C(N)Oc3c2c(=O)oc2ccccc32)c2ccccc21` (stereo not drawn), the outcome was inactive.
As for `O=c1[nH]c(=O)n(Cc2ccco2)c(O)c1C=NC1CC1`, the activation is -0.432% [at 0.00035 µM].
